According to PubChem BioAssay AID652122 (NMMLSC, 2013):
Unmarked numbers belong to inactive results.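 Rule for the calls: active = at least 15% of cells fluorescing red and green at top dose, and half-maximal dose below 10 µM; inactive = the rest.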

test: inducers of GFP+/MAC1+ phenotype in HoxA9-arrested cells – cell-based, wild-type HoxA9, flow cytometry, Powder Set01 subset01, dose response (AID 652122); details: HoxA9 wt myeloid cells; series mostly up to 10 µM; percent double positive (differentiation): at the top concentration

| SMILES | percent double positive (differentiation) |
| --- | --- |
| O=C(O)c1cccnc1Nc1ccc(Cl)cc1 | 16.6% |
| O=C(CCNC(=O)c1ccc(Cl)cc1)NC1CCCc2ccccc21 (stereo not drawn) | 9.24% |
| Cc1ccc(Nc2nc(=O)c3cccnc3s2)c(Br)c1 | 14.1% |
